Source: PubChem
This is a sample that favours compounds with a hit; in the whole collection about 2.9% have one here.
PLC-beta3 inh: PLC-beta3 (human) inhibition, primary screen; inhibition, % at 12.2 µM; Purified PLC-beta3, fluorogenic substrate, fluorescence; Q01970; 370,000 tested, 0.18% active
ADAM17 inh: inhibits human ADAM17 | recombinant ADAM17, EDANS/DABCYL FRET peptide cleavage | inhibition, % at 6.95 µM | 370,000 tested, 0.83% active;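 active means inhibition above the mean of compounds lying between control limits plus 3 SD, set per campaign, cut at about 8.5% in these data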
Target sequence (P78536 215-824 limits assumed): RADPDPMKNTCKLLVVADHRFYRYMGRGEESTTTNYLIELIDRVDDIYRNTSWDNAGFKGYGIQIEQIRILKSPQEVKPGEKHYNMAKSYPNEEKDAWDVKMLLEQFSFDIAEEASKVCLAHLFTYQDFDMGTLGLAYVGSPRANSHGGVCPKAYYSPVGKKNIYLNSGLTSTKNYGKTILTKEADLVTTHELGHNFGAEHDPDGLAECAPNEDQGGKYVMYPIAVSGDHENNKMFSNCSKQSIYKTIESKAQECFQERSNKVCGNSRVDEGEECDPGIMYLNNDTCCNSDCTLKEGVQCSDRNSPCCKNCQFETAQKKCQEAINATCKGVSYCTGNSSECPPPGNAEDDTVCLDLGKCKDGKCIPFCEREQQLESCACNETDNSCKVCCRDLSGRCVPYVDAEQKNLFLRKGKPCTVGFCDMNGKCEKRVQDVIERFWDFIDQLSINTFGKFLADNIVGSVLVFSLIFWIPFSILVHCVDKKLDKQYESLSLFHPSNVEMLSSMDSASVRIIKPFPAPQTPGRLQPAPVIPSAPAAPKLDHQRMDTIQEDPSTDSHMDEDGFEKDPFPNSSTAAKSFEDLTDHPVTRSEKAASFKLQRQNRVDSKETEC
KLK7 zymogen act: activators of human kallikrein-7 zymogen; purified proKLK7, EDANS-DABCYL substrate fluorescence; 100% is mature enzyme control, 0% vehicle; AID 652039; P49862; activation, % at 7 µM; 370,000 tested, 0.9% active;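 active means activation above the mean of all tested compounds plus 3 SD, computed per campaign excluding outliers beyond control limits, cut at about 13% in these data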
PLC-gamma1 inh: inhibitors of human phospholipase C gamma1 | inhibition, % at 12.2 µM | purified PLC-gamma1, fluorogenic substrate, fluorescence | 370,000 tested, 0.84% active | P19174; in the data active means inhibition above about 9.5%
ADAM10 inh: inhibits human ADAM10; O14672; recombinant ADAM10, EDANS/DABCYL FRET peptide cleavage, 3 h; inhibition, % at 7 µM; 370,000 tested, 0.62% active; AID 720582;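 active means inhibition above a per-campaign cutoff equal to the mean of compounds falling between control-based bounds plus 3 SD, cut at about 20% in these data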
PLCgamma1 ctr: inhibits human PLC-gamma1 in PLC-beta3 counter-screen | inhibition, % at 12.3 µM | AID 743258 | purified PLC-gamma1, fluorogenic substrate, fluorescence | 3,300 tested, 3.1% active | shares compounds with PLC-gamma1 inh; in the data active means inhibition above about 9.5%
PLCb3 confirm: human PLC-beta3 inhibition, confirmation | shares compounds with PLC-gamma1 inh | purified PLC-beta3, fluorogenic substrate fluorescence | inhibition, % at 12.3 µM | 3,300 tested, 1% active | AID 743261
Hits are given with their value. Unless noted, no stated cut-off is given here; in the data, active means inhibition above about 11%; inactive means the rest.

For Cc1cnc(CNC(=O)c2ccc3sc([C@H]4C[C@H](O)[C@@H](CO)O4)nc3c2)cn1 the results were PLC-beta3 inh inactive, ADAM17 inh inactive, KLK7 zymogen act inactive, PLC-gamma1 inh 10, ADAM10 inh inactive, PLCgamma1 ctr inactive and PLCb3 confirm inactive.
For O=C(c1ccc(CSc2nc3ccncc3[nH]2)cc1)N1CCCCCC1 the results were PLC-beta3 inh inactive, ADAM17 inh inactive, KLK7 zymogen act inactive, PLC-gamma1 inh inactive and ADAM10 inh inactive.
`Cc1c(C(C)c2ccccc2O)c2ccccc2n1C` (stereo not drawn) gave PLC-beta3 inh inactive, ADAM17 inh inactive, KLK7 zymogen act inactive, PLC-gamma1 inh inactive and ADAM10 inh inactive.
`Cc1cccc(Oc2ccc(C(=O)NC3CCSC3=O)cn2)c1C` (stereo not drawn) gave PLC-beta3 inh 15, ADAM17 inh inactive, KLK7 zymogen act inactive, PLC-gamma1 inh inactive, ADAM10 inh inactive, PLCgamma1 ctr inactive and PLCb3 confirm inactive.
Screening Cc1ccc(S(=O)(=O)Cc2nc3ccccc3c(=O)[nH]2)cc1 returned PLC-beta3 inh 19, ADAM17 inh inactive, KLK7 zymogen act inactive, PLC-gamma1 inh inactive, ADAM10 inh inactive, PLCgamma1 ctr inactive and PLCb3 confirm inactive.
CCCC(C)C(=O)Nc1cc([N+](=O)[O-])ccc1Cl (stereo not drawn) was read as PLC-beta3 inh inactive, ADAM17 inh inactive, KLK7 zymogen act inactive, PLC-gamma1 inh inactive and ADAM10 inh inactive.
For COC(=O)[C@]12C[C@H](CC(=O)NCC3CCCCC3)C(=O)N(Cc3ccccc3)C1=C[C@H](C(C)C)O[C@@H]2C1CC1 the results were PLC-beta3 inh 12, ADAM17 inh inactive, KLK7 zymogen act inactive, PLC-gamma1 inh inactive, ADAM10 inh inactive, PLCgamma1 ctr inactive and PLCb3 confirm inactive.
`Cn1c(=O)c2cc(NC(=O)Nc3cccnc3)ccc2n1Cc1ccc(Cl)cc1` gave PLC-beta3 inh inactive, ADAM17 inh inactive, KLK7 zymogen act inactive, PLC-gamma1 inh inactive and ADAM10 inh inactive.
For Cc1ccccc1S(=O)(=O)N1[C@@H](c2ccccc2)C(C(=O)O)=CC[C@H]1c1ccc(Cl)cc1 the results were PLC-beta3 inh inactive, ADAM17 inh inactive, KLK7 zymogen act inactive, PLC-gamma1 inh inactive and ADAM10 inh inactive.
For Nc1ncnc2c1ncn2[C@@H]1O[C@H](COP(=O)(O)O)[C@@H](O)[C@H]1O the results were PLC-beta3 inh inactive, ADAM17 inh inactive, KLK7 zymogen act inactive, PLC-gamma1 inh 39, ADAM10 inh inactive, PLCgamma1 ctr 48 and PLCb3 confirm inactive.
CC(=O)OCC(=O)C1(O)CCC2C3CCC4C(OC(C)=O)C(=O)CCC4(C)C3C(=O)CC21C (stereo not drawn) was read as PLC-beta3 inh inactive, ADAM17 inh inactive, KLK7 zymogen act inactive, PLC-gamma1 inh inactive and ADAM10 inh inactive.
O=C(CN1C(=O)NC2(CCCC2)C1=O)Nc1ccc(F)c(Cl)c1 was read as PLC-beta3 inh inactive, ADAM17 inh inactive, KLK7 zymogen act inactive, PLC-gamma1 inh inactive and ADAM10 inh inactive.
`O=C(Nc1cccc(F)c1)O[C@@H]1CC[C@@]23CCCN2C(=O)CCC[C@H]3C1` gave PLC-beta3 inh inactive, ADAM17 inh inactive, PLC-gamma1 inh inactive and ADAM10 inh inactive.
`C[C@@H]1ON(C)[C@H]2C[C@H]3c4[nH]c5c(-c6ccc(Cl)cc6)cccc5c4CCN3C(=O)[C@@H]12` gave PLC-beta3 inh inactive, ADAM17 inh inactive, KLK7 zymogen act inactive, PLC-gamma1 inh inactive and ADAM10 inh inactive.
Screening Cc1cc(C)nc(NCC(O)COc2ccccc2C)n1 (stereo not drawn) returned PLC-beta3 inh inactive, ADAM17 inh inactive, KLK7 zymogen act inactive, PLC-gamma1 inh 12, ADAM10 inh inactive, PLCgamma1 ctr inactive and PLCb3 confirm inactive.
Screening COc1ccc(N2CCN(C(=O)C(=O)c3c[nH]c4ccccc34)CC2)cc1 returned PLC-beta3 inh inactive, ADAM17 inh inactive, KLK7 zymogen act inactive, PLC-gamma1 inh 9.8, ADAM10 inh inactive, PLCgamma1 ctr inactive and PLCb3 confirm inactive.
Cc1c(C(=O)NCc2cccnc2)sc2ncn(CC(=O)N3CCCCC3C)c(=O)c12 (stereo not drawn) was read as PLC-beta3 inh inactive, ADAM17 inh inactive, KLK7 zymogen act inactive, PLC-gamma1 inh 10.6, ADAM10 inh inactive, PLCgamma1 ctr inactive and PLCb3 confirm inactive.
COc1cc(C2C(=O)c3ccccc3C2=O)ccc1O was read as PLC-beta3 inh inactive, ADAM17 inh inactive, KLK7 zymogen act inactive, PLC-gamma1 inh inactive and ADAM10 inh inactive.
For CC1=C(C(=O)Nc2ccc(F)cc2)C(c2ccncc2)C2=C(CCCC2=O)N1 (stereo not drawn) the results were PLC-beta3 inh inactive, ADAM17 inh inactive, KLK7 zymogen act inactive, PLC-gamma1 inh inactive and ADAM10 inh inactive.
`Cc1cc(C)c(NC(=O)COC(=O)CSc2ccc(Br)cc2C)c(C)c1` gave PLC-beta3 inh inactive, ADAM17 inh inactive, KLK7 zymogen act inactive, PLC-gamma1 inh inactive and ADAM10 inh inactive.
Screening CC(=O)NCCNc1nc2cc(-c3ccccc3CO)sc2c(=O)n1C returned PLC-beta3 inh inactive, ADAM17 inh inactive, KLK7 zymogen act inactive, PLC-gamma1 inh inactive and ADAM10 inh inactive.
`Cc1[nH]n(-c2ccccc2)c(=O)c1C(c1cccc([N+](=O)[O-])c1O)c1c(C)[nH]n(-c2ccccc2)c1=O` gave PLC-beta3 inh 14, ADAM17 inh inactive, KLK7 zymogen act inactive, PLC-gamma1 inh 31, ADAM10 inh inactive, PLCgamma1 ctr inactive and PLCb3 confirm inactive.
`Nc1[nH]c(=O)nc2snnc12` gave PLC-beta3 inh inactive, ADAM17 inh inactive, KLK7 zymogen act inactive, PLC-gamma1 inh 9.6, ADAM10 inh inactive, PLCgamma1 ctr inactive and PLCb3 confirm inactive.
`COc1cccc(CNC(=O)C2CCN(Cc3cnn(-c4ccccc4)c3-n3cccc3)CC2)c1` gave PLC-beta3 inh inactive, ADAM17 inh inactive, KLK7 zymogen act inactive, PLC-gamma1 inh 9.7, ADAM10 inh inactive, PLCgamma1 ctr inactive and PLCb3 confirm inactive.
For O=C(NCC1CC1)c1csc(COCCO)n1 the results were PLC-beta3 inh 12.8, ADAM17 inh inactive, KLK7 zymogen act inactive, PLC-gamma1 inh inactive, ADAM10 inh inactive, PLCgamma1 ctr inactive and PLCb3 confirm inactive.
For CCCC(=O)NC(c1ccco1)c1cc([N+](=O)[O-])c2cccnc2c1O (stereo not drawn) the results were PLC-beta3 inh inactive, ADAM17 inh inactive, KLK7 zymogen act inactive, PLC-gamma1 inh 14, ADAM10 inh inactive, PLCgamma1 ctr inactive and PLCb3 confirm inactive.
For CC(=O)c1[nH]c(C)c(C(C)=O)c1C the results were PLC-beta3 inh inactive, ADAM17 inh inactive, KLK7 zymogen act inactive, PLC-gamma1 inh inactive and ADAM10 inh inactive.
Screening O=C(N[C@H](C(=O)N1CCC[C@H]1C(=O)NCCc1ccccc1Cl)C1CCCCC1)c1cccs1 returned PLC-beta3 inh inactive, ADAM17 inh inactive, KLK7 zymogen act inactive, PLC-gamma1 inh 9.9, ADAM10 inh inactive, PLCgamma1 ctr inactive and PLCb3 confirm inactive.
